Inconclusive results are not listed. Activity calls are given as the source filed them.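 How the source made its calls, unless noted: active means inhibition above 54%, about 3 SD of non-fluorescent compounds; inactive means the rest.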
Legend:
[1] = rapamycin-like changes in RPL19A-GFP expression – cell-based, S. cerevisiae, multiplex flow cytometry, primary screen (AID 1862; in the data active means percent of DMSO control GFP below about 86%;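 further: lower values mimic rapamycin by blocking the RPL19A rise seen in DMSO cells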); conditions: S. cerevisiae RPL19A-GFP strain, flow cytometry fluorescence, 3 h; at 10 µM; stronger effect = lower value
[2] = TOR pathway GLN3 branch reporter MEP2-GFP changes – S. cerevisiae, multiplex flow cytometry, primary screen (AID 1867;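 active means GFP response, as percent of the DMSO control, above the screen-wide mean plus 3 SD, about 139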;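 further: median GFP channel fluorescence of barcode-gated MEP2-GFP cells measured by flow cytometry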); conditions: S. cerevisiae MEP2-GFP strain, 3 h, at 10 µM, stronger effect = higher value, 100% means same as DMSO wells
[3] = TOR pathway RTG branch CIT2 reporter changes – S. cerevisiae, GFP fusion, multiplex flow cytometry, primary screen (AID 1870;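 active means percent response above a set limit, the screen-wide mean plus 3 SD, cut at about 130% in these data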;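 further: barcoded CIT2-GFP strain pooled with four other GFP strains with rapamycin as positive control; median GFP fluorescence per well over plate mean of DMSO wells so 100% = DMSO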); conditions: S. cerevisiae CIT2-GFP expression, 3 h, at 10 µM, stronger effect = higher value
[4] = TOR pathway LAP4-GFP level changes – S. cerevisiae, multiplex flow cytometry, primary screen (AID 1873;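 active means GFP signal, as percent of the solvent control, above the screen mean plus 3 SD, about 149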); conditions: S. cerevisiae LAP4-GFP expression, 3 h, at 10 µM, stronger effect = higher value
[5] = yeast AGP1-GFP level changes, GLN3 branch – cell-based, multiplex flow cytometry, S. cerevisiae, primary screen (AID 1887;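 active means GFP signal above the screen-wide mean plus 3 SD, that is over about 124.5% of the solvent control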;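 further: AGP1-GFP fusion strain of S. cerevisiae within a five-strain barcoded multiplex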); conditions: 3 h, at 10 µM, stronger effect = higher value
[6] = reduced mouse 2C T cell binding to pMHC/ICAM-1 vesicles – MLPCN validation set, flow cytometry, LFA-1/ICAM-1 modulator project, pilot screen (AID 2523;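 active means response below a set limit, under 55% cells CD8-positive and vesicle-bound, and CD8 cells' 90th-percentile brightness under 279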;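 on vesicle binding response: mean PE anti-B7-1 fluorescence of CD8+ cells relative to row control; 100% = QL9-loaded vesicles with DMSO vehicle in the same plate row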); conditions: 2C mouse CD8+ T cells, at 7 µM, stronger effect = lower value; double positive events: measured here: CD8+/vesicle+ event percentage
[7] = molecular target: Integrin beta-1 (Homo sapiens) + Integrin alpha-4 (Homo sapiens) (UniProt P13612+P05556); assay: alpha4beta1 integrin LIBS antibody binding reduction – U937 cells, HUTS-21 mAb, flow cytometry, validation set, VLA-4 allosteric modulator project, pilot screen (AID 2674;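 active means inhibition above 50%, about 3 SD of the validation set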;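 further: antibody binding induced by the VLA-4 ligand LDV present at three times its Kd; 0% = LDV ligand with antibody and no compound and 100% = antibody without LDV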); conditions: HUTS-21 LIBS mAb binding, at 6.7 µM, stronger effect = higher value, binding induced by LDV ligand
[8] = calorie-restriction mimetic ROS inhibitors, yeast – validation compound set, pilot screen (AID 2706;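 active means superoxide response below 65% of plate, a cut near 3 SD across the whole screen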;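 further: yeast exposed to compound for one week at 30 degrees C before staining; 100% = mean of all compound wells on the same plate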); conditions: S. cerevisiae aging, superoxide DHE fluorescence; at 10 µM; stronger effect = lower value
[9] = molecular target: Beta-adrenergic receptor kinase 1 (Homo sapiens) (UniProt P25098); assay: GRK2 binders displacing RNA aptamer, biochemical, validation, human GRK2, bead flow cytometry (AID 488806;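 active means aptamer binding inhibition above 30%, about 3 SD of noise from non-fluorescent compounds; inactive means inhibition at or below 30%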); conditions: bead-bound GRK2, FAM-aptamer displacement, at 10 µM, stronger effect = higher value
[10] = molecular target: Beta-2 adrenergic receptor (Homo sapiens) (UniProt P07550); assay: agonist-induced loss of surface beta2AR – cell-based, FAP fluorogen, flow cytometry, validation set, pilot screen (AID 504459;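 active means percent response above 42, roughly 3 SD of non-fluorescent test compounds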;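 further: agonist-driven loss of surface beta2AR via internalization measured by FAP dye flow cytometry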); conditions: Am2.2-beta2AR cells, at 10 µM, stronger effect = higher value
[11] = molecular target: AP-2 complex subunit beta (Homo sapiens) (UniProt P63010); assay: beta-arrestin/AP2 interaction blockers – biochemical, validation set, GST-AP2 beads, flow cytometry, pilot screen (AID 504541); conditions: FITC arrestin peptide, at 10 µM, stronger effect = higher value, AP2 beta2 appendage fragment, R879A mutant;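 further: AP2 carries R879A mutation and is captured from E. coli lysate; bead-bound FITC arrestin peptide fluorescence measuring arrestin peptide binding to AP2; 0% = DMSO wells and 100% = excess unlabeled arrestin peptide control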
[12] = cytosolic pH regulators acting via V-ATPase – S. cerevisiae, pHLuorin, HTS validation (AID 504600; in the data active means response above about 15%;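 further: plate controls were DMSO for no effect and reference compound for full effect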); conditions: V-ATPase proton transport, at 10 µM, stronger effect = higher value
[13] = test system: anti-desmoglein-3 scFv antibody binding to human DSG3; assay: blockers of pathogenic pemphigus antibody–desmoglein-3 binding – biochemical, validation compound set, bead-based, flow cytometry, pilot screen (AID 588368;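 active means binding below the plate cutoff, the plate median minus 3 SD, with a reading above zero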;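 further: signal is the median channel fluorescence of bead-bound GFP antibody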); conditions: Protein G beads, DSG3-Fc, scFv-GFP binding, at 10 µM, stronger effect = lower value
[14] = Nile Red efflux blockade in pump-expressing yeast – validation compound set, multiplex, phenotypic, pilot screen (AID 588506;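 active means efflux inhibition above 0.42, the validation set average plus 4 SD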;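 further: Nile Red retained in cells so higher fluorescence means more efflux inhibition; 0 = negative control wells and 1 = enniatin B 25 µM full block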); conditions: S. cerevisiae pump-expressing triplex, Nile Red efflux flow cytometry; at 10 µM; stronger effect = higher value; the pumps come from Candida albicans
[15] = molecular target: ATP-binding cassette sub-family B member 6 (Homo sapiens) (UniProt Q9NP58); assay: blockers of ABCB6-driven porphyrin uptake – K562-ABCB6 cells, flow cytometry, validation set, pilot screen (AID 588550;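 active means inhibition above the screen-wide mean plus 3 SD, about 51%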;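 further: 0% = DMSO wells and 100% = benzethonium chloride 70 µM positive control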); conditions: K562-ABCB6 porphyrin accumulation, 1 h, at 10 µM, stronger effect = higher value
[16] = AML differentiation inducers, ER-HoxA9 marrow cells – cell-based, GFP/MAC1 double positive, flow cytometry, validation set, primary screen (AID 588685;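 active means differentiation response of at least 50%, scaled between solvent and reference control, from cells with both markers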;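 further: compound exposure lasts four days before antibody staining and flow analysis; 0% = DMSO wells and 100% = 5 µM fulvestrant positive control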); conditions: stronger effect = higher value, normalized: vehicle 0, fulvestrant 100

Integrin beta-1 (Homo sapiens) + Integrin alpha-4 (Homo sapiens), sequence (P05556 whole entry, looked up): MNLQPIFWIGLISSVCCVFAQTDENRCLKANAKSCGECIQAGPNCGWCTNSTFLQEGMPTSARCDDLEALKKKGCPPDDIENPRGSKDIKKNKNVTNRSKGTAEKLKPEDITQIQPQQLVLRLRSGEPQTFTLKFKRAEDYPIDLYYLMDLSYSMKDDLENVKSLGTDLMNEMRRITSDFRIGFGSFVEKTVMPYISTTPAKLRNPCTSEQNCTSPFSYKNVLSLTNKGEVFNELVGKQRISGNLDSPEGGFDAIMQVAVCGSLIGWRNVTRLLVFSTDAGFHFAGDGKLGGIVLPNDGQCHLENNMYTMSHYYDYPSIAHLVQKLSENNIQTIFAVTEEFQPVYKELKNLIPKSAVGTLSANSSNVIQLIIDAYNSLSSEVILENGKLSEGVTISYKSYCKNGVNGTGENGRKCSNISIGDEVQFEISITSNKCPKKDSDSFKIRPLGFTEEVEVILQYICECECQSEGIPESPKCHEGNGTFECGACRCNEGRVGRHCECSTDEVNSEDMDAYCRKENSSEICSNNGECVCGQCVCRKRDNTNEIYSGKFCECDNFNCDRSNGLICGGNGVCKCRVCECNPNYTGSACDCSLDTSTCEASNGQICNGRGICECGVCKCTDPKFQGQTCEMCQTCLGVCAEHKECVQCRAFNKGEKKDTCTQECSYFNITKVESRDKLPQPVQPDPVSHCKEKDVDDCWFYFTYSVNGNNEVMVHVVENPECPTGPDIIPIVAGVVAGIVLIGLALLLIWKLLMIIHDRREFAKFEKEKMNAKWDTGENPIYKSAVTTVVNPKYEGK
Integrin beta-1 (Homo sapiens) + Integrin alpha-4 (Homo sapiens), sequence (P13612 whole entry, looked up): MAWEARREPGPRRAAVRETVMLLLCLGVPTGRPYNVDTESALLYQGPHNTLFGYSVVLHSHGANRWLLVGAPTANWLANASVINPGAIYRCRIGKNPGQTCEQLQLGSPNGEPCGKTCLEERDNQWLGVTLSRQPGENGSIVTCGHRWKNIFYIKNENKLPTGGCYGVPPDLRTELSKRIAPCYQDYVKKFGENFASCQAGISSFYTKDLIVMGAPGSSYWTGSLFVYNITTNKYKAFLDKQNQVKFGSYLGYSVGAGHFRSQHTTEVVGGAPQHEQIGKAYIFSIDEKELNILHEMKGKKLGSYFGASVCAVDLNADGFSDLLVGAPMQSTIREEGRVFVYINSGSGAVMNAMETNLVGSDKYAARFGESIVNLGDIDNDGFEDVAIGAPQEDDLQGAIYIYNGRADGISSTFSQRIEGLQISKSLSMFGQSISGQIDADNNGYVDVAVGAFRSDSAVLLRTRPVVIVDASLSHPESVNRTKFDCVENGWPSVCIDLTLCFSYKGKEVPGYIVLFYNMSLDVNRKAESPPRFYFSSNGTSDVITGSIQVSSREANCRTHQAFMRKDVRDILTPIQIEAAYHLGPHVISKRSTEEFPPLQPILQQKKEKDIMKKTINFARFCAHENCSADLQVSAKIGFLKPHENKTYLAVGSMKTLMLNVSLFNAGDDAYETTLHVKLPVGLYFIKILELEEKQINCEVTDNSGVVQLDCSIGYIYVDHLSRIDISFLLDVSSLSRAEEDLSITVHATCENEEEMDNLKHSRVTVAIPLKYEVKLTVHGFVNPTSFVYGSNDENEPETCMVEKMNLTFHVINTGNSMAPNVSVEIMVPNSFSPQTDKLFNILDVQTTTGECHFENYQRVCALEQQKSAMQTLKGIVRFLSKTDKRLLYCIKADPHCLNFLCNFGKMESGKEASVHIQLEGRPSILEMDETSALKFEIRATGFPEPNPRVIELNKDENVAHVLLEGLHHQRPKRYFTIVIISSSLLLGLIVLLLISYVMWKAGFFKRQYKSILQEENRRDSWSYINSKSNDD
AP-2 complex subunit beta (Homo sapiens), sequence (P63010 whole entry, looked up, the tested form may be a part, one chain of several): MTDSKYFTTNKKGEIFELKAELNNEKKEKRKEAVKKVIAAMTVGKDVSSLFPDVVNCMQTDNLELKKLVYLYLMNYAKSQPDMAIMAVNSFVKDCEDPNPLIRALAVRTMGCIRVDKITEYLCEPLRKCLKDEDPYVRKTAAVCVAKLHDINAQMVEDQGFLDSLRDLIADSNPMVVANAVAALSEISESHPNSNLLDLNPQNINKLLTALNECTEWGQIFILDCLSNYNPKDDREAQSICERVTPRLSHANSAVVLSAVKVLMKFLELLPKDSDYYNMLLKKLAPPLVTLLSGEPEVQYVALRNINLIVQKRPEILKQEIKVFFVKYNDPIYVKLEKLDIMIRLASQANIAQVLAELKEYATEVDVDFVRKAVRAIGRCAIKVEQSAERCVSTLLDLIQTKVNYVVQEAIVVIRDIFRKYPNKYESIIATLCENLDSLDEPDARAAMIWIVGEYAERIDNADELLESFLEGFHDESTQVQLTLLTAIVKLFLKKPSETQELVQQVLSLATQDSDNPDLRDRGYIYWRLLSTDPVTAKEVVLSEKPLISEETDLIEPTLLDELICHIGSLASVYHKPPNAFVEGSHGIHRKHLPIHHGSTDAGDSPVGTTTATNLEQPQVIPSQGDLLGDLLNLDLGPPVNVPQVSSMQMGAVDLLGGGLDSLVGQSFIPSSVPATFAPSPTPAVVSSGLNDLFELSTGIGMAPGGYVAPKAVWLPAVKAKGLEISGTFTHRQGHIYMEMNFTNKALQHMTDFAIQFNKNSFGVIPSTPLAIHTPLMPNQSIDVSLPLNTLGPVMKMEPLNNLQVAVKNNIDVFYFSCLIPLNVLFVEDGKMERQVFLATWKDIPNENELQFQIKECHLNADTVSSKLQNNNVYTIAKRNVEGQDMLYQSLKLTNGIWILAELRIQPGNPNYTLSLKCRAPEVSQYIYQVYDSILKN
Beta-adrenergic receptor kinase 1 (Homo sapiens), sequence (P25098 whole entry, looked up): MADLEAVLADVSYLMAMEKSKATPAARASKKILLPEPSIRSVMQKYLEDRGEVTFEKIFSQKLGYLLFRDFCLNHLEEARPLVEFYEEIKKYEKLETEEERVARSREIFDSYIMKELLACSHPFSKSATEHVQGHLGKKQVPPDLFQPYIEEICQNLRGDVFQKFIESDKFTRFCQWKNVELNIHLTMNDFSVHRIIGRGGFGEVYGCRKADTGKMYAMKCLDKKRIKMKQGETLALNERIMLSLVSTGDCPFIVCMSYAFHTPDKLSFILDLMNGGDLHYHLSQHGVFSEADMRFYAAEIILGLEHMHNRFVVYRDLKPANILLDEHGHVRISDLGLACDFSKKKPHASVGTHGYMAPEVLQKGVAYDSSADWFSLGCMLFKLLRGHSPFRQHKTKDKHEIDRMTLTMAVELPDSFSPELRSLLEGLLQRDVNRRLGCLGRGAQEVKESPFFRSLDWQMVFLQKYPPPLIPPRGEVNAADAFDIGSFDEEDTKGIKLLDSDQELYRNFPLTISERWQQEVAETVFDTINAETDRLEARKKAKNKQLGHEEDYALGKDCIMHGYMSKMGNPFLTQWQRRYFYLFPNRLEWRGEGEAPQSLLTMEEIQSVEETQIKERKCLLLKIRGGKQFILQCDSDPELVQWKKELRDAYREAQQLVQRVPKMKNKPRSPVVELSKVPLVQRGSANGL
ATP-binding cassette sub-family B member 6 (Homo sapiens), sequence (Q9NP58 whole entry, looked up): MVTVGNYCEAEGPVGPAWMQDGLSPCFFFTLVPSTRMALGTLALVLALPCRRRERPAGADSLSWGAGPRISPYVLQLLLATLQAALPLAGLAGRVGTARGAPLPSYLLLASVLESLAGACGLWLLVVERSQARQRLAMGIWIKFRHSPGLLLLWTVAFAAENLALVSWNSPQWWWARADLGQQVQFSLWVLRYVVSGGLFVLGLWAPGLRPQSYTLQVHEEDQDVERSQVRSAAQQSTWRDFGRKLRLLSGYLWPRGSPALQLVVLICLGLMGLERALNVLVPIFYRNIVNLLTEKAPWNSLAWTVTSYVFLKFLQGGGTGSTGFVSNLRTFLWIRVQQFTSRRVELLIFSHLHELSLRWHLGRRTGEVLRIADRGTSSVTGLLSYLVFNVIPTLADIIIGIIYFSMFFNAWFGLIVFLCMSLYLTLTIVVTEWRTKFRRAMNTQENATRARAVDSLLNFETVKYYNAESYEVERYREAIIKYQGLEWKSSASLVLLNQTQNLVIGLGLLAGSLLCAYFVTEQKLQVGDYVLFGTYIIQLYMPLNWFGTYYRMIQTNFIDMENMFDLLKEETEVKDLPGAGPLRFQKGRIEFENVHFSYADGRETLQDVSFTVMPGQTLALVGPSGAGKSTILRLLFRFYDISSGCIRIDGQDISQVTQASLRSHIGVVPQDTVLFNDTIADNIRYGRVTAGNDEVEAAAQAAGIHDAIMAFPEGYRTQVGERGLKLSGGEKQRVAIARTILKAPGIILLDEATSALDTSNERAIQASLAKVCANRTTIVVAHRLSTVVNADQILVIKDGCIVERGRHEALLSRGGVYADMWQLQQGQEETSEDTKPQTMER
Beta-2 adrenergic receptor (Homo sapiens), sequence (P07550 whole entry, looked up, the tested form may be a part): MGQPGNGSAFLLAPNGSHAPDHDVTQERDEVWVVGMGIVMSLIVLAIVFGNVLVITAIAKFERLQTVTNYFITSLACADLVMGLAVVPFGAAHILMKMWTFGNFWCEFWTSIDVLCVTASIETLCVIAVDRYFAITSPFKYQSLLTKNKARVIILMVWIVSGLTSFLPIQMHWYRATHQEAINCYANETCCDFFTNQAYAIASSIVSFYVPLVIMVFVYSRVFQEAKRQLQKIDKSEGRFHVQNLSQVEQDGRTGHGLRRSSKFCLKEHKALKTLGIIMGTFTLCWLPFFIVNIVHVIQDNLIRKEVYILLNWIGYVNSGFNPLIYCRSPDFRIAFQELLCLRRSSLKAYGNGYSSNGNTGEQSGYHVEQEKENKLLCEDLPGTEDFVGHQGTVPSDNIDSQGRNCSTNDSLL

CC(C)CCn1c(N2CCc3ccccc3C2)nc2c1c(=O)[nH]c(=O)n2C
54.4%: double positive events [6]
inactive: percent of DMSO control GFP [1] 92.6% | GFP response vs DMSO [2] 128% | percent response of DMSO control [3] 108% | GFP response vs DMSO [4] 83.1% | GFP response, % of DMSO [5] 83.3% | vesicle binding response [6] 184% | inhibition [7] -6.15% | superoxide response (% of plate) [8] 98% | aptamer binding inhibition [9] -2% | response [10] -18.6% | inhibition [11] 2.58% | response [12] 2.15% | binding (% of control) [13] 104% | efflux inhibition (fraction of control) [14] -0.24 | inhibition [15] 12% | differentiation response [16] -4.91%

CCO/C([O-])=N/c1c[n+](N2CCOCC2)no1
inactive: percent of DMSO control GFP [1] 99.8% | GFP response vs DMSO [2] 97.7% | percent response of DMSO control [3] 103% | GFP response vs DMSO [4] 110% | GFP response, % of DMSO [5] 106% | vesicle binding response [6] 237% | inhibition [7] -18.5% | superoxide response (% of plate) [8] 115% | aptamer binding inhibition [9] -1% | response [10] 9.37% | inhibition [11] -14.8% | response [12] 0.46% | binding (% of control) [13] 100% | efflux inhibition (fraction of control) [14] 0 | inhibition [15] -4% | differentiation response [16] -0.18%
64.1%: double positive events [6]

CN1CCN(CCCN2c3ccccc3Sc3ccc(Cl)cc32)CC1
61.4%: double positive events [6]
inactive: percent of DMSO control GFP [1] 99.3% | GFP response vs DMSO [2] 102% | percent response of DMSO control [3] 97% | GFP response vs DMSO [4] 113% | GFP response, % of DMSO [5] 120% | vesicle binding response [6] 179% | superoxide response (% of plate) [8] 70.1% | aptamer binding inhibition [9] 0% | response [10] -15% | inhibition [11] 0.77% | response [12] 1.39% | binding (% of control) [13] 106% | efflux inhibition (fraction of control) [14] -0.17 | inhibition [15] 7% | differentiation response [16] 3.88%
active: inhibition [7] 63.6%

O=C(O)CCCCCCNC(=O)c1cncc(O)c1
63.9%: double positive events [6]
inactive: percent of DMSO control GFP [1] 104% | GFP response vs DMSO [2] 107% | percent response of DMSO control [3] 105% | GFP response vs DMSO [4] 113% | GFP response, % of DMSO [5] 115% | vesicle binding response [6] 153% | inhibition [7] 13.4% | superoxide response (% of plate) [8] 112% | aptamer binding inhibition [9] 7% | response [10] -25.8% | inhibition [11] 12.7% | response [12] -3.09% | binding (% of control) [13] 97.3% | efflux inhibition (fraction of control) [14] 0 | inhibition [15] -5% | differentiation response [16] -4%

O=C(O)c1ccc(-c2ccc(O)c(F)c2)cc1
60%: double positive events [6]
inactive: percent of DMSO control GFP [1] 105% | GFP response vs DMSO [2] 105% | percent response of DMSO control [3] 111% | GFP response vs DMSO [4] 98% | GFP response, % of DMSO [5] 102% | vesicle binding response [6] 4700% | inhibition [7] -1.49% | superoxide response (% of plate) [8] 96.3% | aptamer binding inhibition [9] -2% | response [10] -5.66% | inhibition [11] -6.99% | response [12] 3.09% | binding (% of control) [13] 97.9% | efflux inhibition (fraction of control) [14] -0.17 | inhibition [15] -1% | differentiation response [16] -6.6%
